Assay outcomes from PubChem BioAssay.
Only some compounds are listed: those with a hit (about 0.93% of all), similar ones and a draw of the others.
RPL19A TOR yeast: RPL19A-GFP expression modulators in yeast, primary screen, cell-based, S. cerevisiae, multiplex flow cytometry, MLPCN | S. cerevisiae RPL19A-GFP strain, 3 h; active compounds read low | 330,000 compounds, 0.3% hits | percent response vs DMSO, % at 10 µM;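 active = percent response vs DMSO below 50%; inconclusive = fewer than 70 events counted for the yeast strain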;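 also: median channel GFP fluorescence of the barcoded RPL19A-GFP strain; ratio of sample median GFP to plate DMSO average so 100% = DMSO; lower means less RPL19A-GFP as with rapamycin TOR inhibition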
LAP4 TOR yeast: modulators of LAP4-GFP expression in yeast, primary screen, S. cerevisiae, multiplex flow cytometry, MLPCN library. GFP response vs DMSO, % at 10 µM. AID 2023, 2009. 320,000 compounds, 0.34% hits. 3 h; median GFP as percent of DMSO wells;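 active = GFP response vs DMSO above a set limit, about the screen mean plus 3 SD, cut at about 150% in these data; inconclusive = under 70 cell events counted for the yeast strain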
CIT2 TOR yeast: modulators of CIT2-GFP expression in yeast, primary screen, S. cerevisiae, GFP fusion, multiplex flow cytometry, MLPCN library; S. cerevisiae CIT2-GFP strain, 3 h; 100 means same as DMSO wells; GFP response vs DMSO, % at 10 µM; 320,000 compounds, 0.065% hits; AID 2029, 2009;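 active = GFP response relative to DMSO above a set limit, near the screen mean plus 3 SD, cut at about 150% in these data; inconclusive = Fewer than 70 cells measured for a yeast strain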;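 also: ratio of well median GFP fluorescence to mean of DMSO wells on the plate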
MEP2-GFP yeast: modulators of MEP2-GFP levels in yeast, primary screen, S. cerevisiae, multiplex flow cytometry, MLPCN library; S. cerevisiae MEP2-GFP strain, 3 h; 100% = DMSO control level; GFP response vs DMSO, % at 10 µM; 330,000 compounds, 0.51% hits; AID 2016, 2009;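 active = GFP response versus DMSO above a set limit, roughly screen mean plus 3 SD, cut at about 180% in these data; inconclusive = fewer than 70 cells counted for a yeast strain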;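 also: median GFP fluorescence of the barcode-gated MEP2-GFP cells per well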
AGP1-GFP MLPCN: modulators of AGP1-GFP expression in yeast TOR pathway, primary screen, cell-based, multiplex flow cytometry, S. cerevisiae, MLPCN library; 3 h; GFP as percent of DMSO wells; GFP response vs DMSO, % at 10 µM; 320,000 compounds, 0.02% hits; AID 2066, 2009;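 active = GFP response relative to DMSO above a set limit, near screen average plus 3 SD, cut at about 150% in these data; inconclusive = fewer than 70 cells counted for the yeast strain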;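 also: median GFP channel fluorescence of the gated AGP1 strain per well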
Starred values were filed as active, the others as inactive; ? = inconclusive; . = no result shown; [ ] = another dose, or the depositor's remark.

SMILES	RPL19A TOR yeast	LAP4 TOR yeast	CIT2 TOR yeast	MEP2-GFP yeast	AGP1-GFP MLPCN
CN(C)c1cccc(C(=O)N/N=C/c2ccccc2F)c1	63.6	106.1	?	290.8*[may fluoresce violet]	16.2
CC1=CN2C(=N)/C(=C/c3ccco3)C(=O)N=C2S1	103.9	98.8	104.0	103.4	89.2
CSCc1ccc(C(=O)N2CCC(CCC(=O)N(C)Cc3ccccc3)CC2)o1	101.5	95.9	98.8	95.0	100.7
Cc1[nH]c2ccccc2c1/C=N/NC(=O)c1cc(-c2ccccc2)n[nH]1	45.7*[may fluoresce violet]	76.7	?	173.8	?
CC(NC(=O)c1ccncc1)c1ccc(Br)cc1 (centres undefined)	96.2	108.4	97.9	95.3	104.8
C[n+]1cccc2c(Br)ccc([O-])c21	101.5	111.2	99.9	103.3	107.9
O=C(CSc1nnc(Cc2ccccc2)o1)Nc1ccc2c(c1)OCO2	91.6	86.1	87.6	89.2	84.8
COC(=O)C1C/C(=N\NS(=O)(=O)c2ccc(C)cc2)c2ccsc2C1 (centres undefined)	104.8	87.2	102.4	103.2	103.6
CN1CCN(CCNC(=O)Nc2ccc(Cl)cc2)CC1	99.1	110.0	94.5	101.6	107.7
Cn1cc(/C=C/C(=O)N2CCCC(C(=O)c3ccc(C(C)(C)C)cc3)C2)cn1 (centres undefined)	110.5	102.5	88.1	94.4	64.6
CCNC(=O)NC(=O)CSc1nc2ccccc2n1CC(C)C	41.9*[may fluoresce violet]	84.2	?	388.2*[may fluoresce violet]	62.8
C[C@H](NC(=O)Nc1cccc(C(F)(F)F)c1)C(=O)O	76.8	90.6	?	345.9*[may fluoresce violet]	20.7
Cc1[nH]c2ccccc2c1/C=N/NC(=O)Nc1ccccc1	23.7*[may fluoresce violet]	125.8	?	87.8	?
CCCc1c(C(=O)Nc2ccc(OC)cc2)cnn1-c1ccccc1	41.9*[may fluoresce violet]	95.9	?	208.0*[may fluoresce violet]	?
CC1(C)CC(n2c(=S)[nH]c3ccccc3c2=O)CCO1 (centres undefined)	.	97.5	?	266.9*[may fluoresce violet]	28.9
CS(=O)(=O)N(CC(=O)N1CCC(C(N)=O)CC1)c1ccc(Oc2ccccc2)cc1	44.8*[may fluoresce violet]	97.9	?	255.3*[may fluoresce violet]	?
CC(SC1=Nc2ccccc2C2CC=NN12)C(=O)NC1(C#N)CCCCC1 (centres undefined)	105.5	120.7	101.0	101.9	115.9
Cc1c(C)c2ccc(OS(C)(=O)=O)cc2oc1=O	47.1*[may fluoresce violet]	70.7	?	350.8*[may fluoresce violet]	20.9
Cc1ccc(NC(=S)N/N=C/c2c(C)[nH]c3ccccc23)cc1	67.4	183.8*	120.0	96.1	63.9
CC(=O)c1ccccc1NCC(=O)Nc1ccc(C)cc1	118.3	226.0*	217.5*	298.9*	117.5
Cc1cc(C)n(-c2nc(NC(C)C)nc(NC(C)C)n2)n1	17.8*[may fluoresce violet]	100.4	?	355.4*[may fluoresce violet]	?
O=c1c2c([N+](=O)[O-])cc([N+](=O)[O-])cc2sn1Cc1ccccc1	98.7	107.4	99.0	99.8	100.7
Cc1cc(C(C)(C)C)cc(C)c1COC(=O)c1cccnc1	93.8	106.0	97.5	101.7	102.5
CC1CCCCN1C(=O)C(=O)c1cn(CC(=O)N2CCCC2)c2ccccc12 (centres undefined)	92.1	103.5	106.3	102.2	105.6
COc1cccc2c1O/C(=N\O)C(C(=O)Nc1cccc(Br)c1)C2 (centres undefined)	108.3	99.1	100.8	111.8	101.0
CCOC(=O)N1CCN(C(=O)CCc2nc3sc4c(c3c(=O)[nH]2)CCCC4)CC1	33.6*[may fluoresce violet]	?	?	?	?
N=c1c(C(=O)NCc2ccc(F)cc2)cc2c(=O)n3ccccc3nc2n1CCCN1CCOCC1	17.5*	97.6	?	235.1*[may fluoresce violet]	81.0
CSCC[C@H](NC(=O)N1CCn2c1nc1ccccc12)C(=O)NCc1ccco1	106.1	97.0	109.6	108.3	109.7
CCC(=O)NC(c1ccccc1OC)c1ccc2cccnc2c1O (centres undefined)	100.1	95.0	98.5	101.9	115.9
